This passage reports outcome and AC50 results from PubChem BioAssay (EPA / NIEHS).

The source made the active and inactive calls. The calls were made as follows: active = hit-call score of the fitted dose curve at least 0.9, where 1 is the maximum; inactive = score below 0.9.

Read-out in this experiment: Tissue plasminogen activator (tPA), PLAT (gene 5327)
The experiment can be described thus: BSK_BE3C_tPA: BioMAP Diversity Plus: BE3C Assay for Tissue plasminogen activator (tPA) Biomarker Activity (AID 2283041).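 As to outcome: tPA level quantified by ELISA one day after compound addition.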 Conditions: primary human bronchial epithelial cells; actives raise or lower the signal. The method, then: BSK_BE3C is a cell-based, multiplexed-readout assay that uses bronchial epithelial cell, a human lung primary cell, with measurements taken at 24 hours after chemical dosing in a 96-well plate.BSK_BE3C_tPA is an assay component measured in the BSK_BE3C assay. It measures tPA antibody related to regulation of gene expression using ELISA technology.Data from the assay component BSK_BE3C_tPA was analyzed into 1 assay endpoint. This assay endpoint, BSK_BE3C_tPA, was analyzed with bidirectional fitting relative to DMSO as the negative control and baseline of activity. Using a type of binding reporter, gain or loss-of-signal activity can be used to understand changes in the signaling as they relate to the gene PLAT. Furthermore, this assay endpoint can be referred to as a primary readout, because this assay has produced multiple assay endpoints where this one serves a signaling function. To generalize the intended target to other relatable targets, this assay endpoint is annotated to the protease intended target family, where the subfamily is serine protease.
The levels of cell surface (or secreted, indicated by the prefix "s") biomarker endpoints were measured by ELISA. Overt cytotoxicity to cells in confluent adherent cultures (all systems other than the BT system) was assessed by measuring total protein levels using sulforhodamine B (SRB) staining in parallel cultures at the time of biomarker measurements, indicated as SRB endpoints. For proliferation assays for adherent cell types, individual cell types are cultured at sub-confluence and relative cell numbers quantified by SRB staining at time points optimized for each system (48 h: 3C and CASM3C systems; 72 h: BT and HDF3CGF systems; 96 h: SAg system). SRB was performed by staining cells with 0.1% SRB after fixation with 10% TCA and reading wells at 560 nm.Viability and proliferation of PBMC (T cells) was quantified by Alamar Blue reduction for the SAg and BT systems. For PBMC viability (referred to as PBMC Cytotoxicity within the assay endpoint names), cells were plated (75,000/well in a 96-well plate) and then chemical samples added for 1 h before addition of activators, SEB and TSST-1 (20 ng/mL final concentration each). Cells were incubated for 90 h. Then, Alamar Blue (20 uL/well) (Invitrogen, Cat DAL1100) was added for 6 h, and the plates were read with a fluorescence microplate reader at 546/580 nm (excitation/emission). For PBMC proliferation, cells were plated and activated as above but incubated for only 16 h prior to addition of Alamar Blue. Plates were read after 6 h.
As to `Cc1ccc(O)cc1`, the outcome was inactive.
On the same count and under the same terms, the entry for `Oc1ccc2c(c1)-c1ccccc1C2` is “inactive”; for `CC(C)CCCCCCOC(=O)c1ccc(C(=O)OCCCCCCC(C)C)c(C(=O)OCCCCCCC(C)C)c1` it is “inactive”.
As a reminder, the AC50 is the midpoint of the concentration-response curve, whichever way the signal moves. Consider `O=C(OC[C@H]1O[C@@H](OC(=O)c2cc(O)c(O)c(OC(=O)c3cc(O)c(O)c(O)c3)c2)[C@H](OC(=O)c2cc(O)c(O)c(OC(=O)c3cc(O)c(O)c(O)c3)c2)[C@@H](OC(=O)c2cc(O)c(O)c(OC(=O)c3cc(O)c(O)c(O)c3)c2)[C@@H]1OC(=O)c1cc(O)c(O)c(OC(=O)c2cc(O)c(O)c(O)c2)c1)c1cc(O)c(O)c(OC(=O)c2cc(O)c(O)c(O)c2)c1`, for which the AC50 is 1.45 µM (active).
With `CC(C)CCCCCCCOC(=O)CCCCC(=O)OCCCCCCCC(C)C`, the result was inactive.
In the case of `Cc1ccc(C)c(O)c1`, the result was inactive.
The same measure, in the same setting: the entry for `O=C1OC(=O)C2C3C=CC(C3)C12` (stereo not given) is “inactive”.
On the same count and under the same terms, in the case of `CCNc1ccccc1` it was “inactive”; in that of `CC(C)(O)c1coc(S(=O)(=O)NC(=O)Nc2c3c(cc4c2CCC4)CCC3)c1`, “inactive”; in that of `CC/C(=C\C(=N/O)C(N)=O)C(C)[N+](=O)[O-]` (stereo not given), “inactive”.
On the same count and under the same terms, in the case of `C=CC(=C)CCC=C(C)C` it was “inactive”; in that of `Cc1c(-c2cccnc2)c2ccccc2n1CCCCC(=O)O`, “inactive”.
In the case of `CC[C@H]1OC(=O)[C@H](C)[C@@H](O[C@H]2C[C@@](C)(OC)[C@@H](O)[C@H](C)O2)[C@H](C)[C@@H](O[C@@H]2O[C@H](C)C[C@H](N(C)C)[C@H]2O)[C@](C)(O)C[C@@H](C)C(=O)[C@H](C)[C@@H](O)[C@]1(C)O`, the outcome was inactive.
On the same count and under the same terms, in the case of `CCOC(=O)CC(CC(=O)OCC)(OC(C)=O)C(=O)OCC` it was “inactive”.
Still for that read-out and setting: in the case of `CCOCCO` it was “inactive”; in that of `CN(C)c1ccc(N=NS(=O)(=O)O)cc1`, “inactive”; in that of `O=C(O)c1cccc(Oc2ccccc2)c1`, “inactive”.
On to `On1ccccc1=S`, for which the AC50 was 3.55 µM (active).
As for `C1=CCCC=CCCC=CCC1`, the outcome was inactive.
Turning to `Nc1ccc(Nc2ccccc2)cc1`, the outcome was inactive.
The same measure, in the same setting: the entry for `C1N2CN3CN1CN(C2)C3` is “inactive”; for `O=P(OC(CCl)CCl)(OC(CCl)CCl)OC(CCl)CCl` it is “inactive”.
`Nc1nc2ncc(CNc3ccc(C(=O)N[C@@H](CCC(=O)O)C(=O)O)cc3)nc2c(=O)[nH]1`: the result was inactive.
The same measure, in the same setting: in the case of `Fc1ccccc1[C@@H](F)COC1CCC(Nc2ncnc3[nH]ncc23)CC1` (stereo not given in full) it was “inactive”; in that of `Nc1cccc(N)c1`, “inactive”.
With `O=C(NS(=O)(=O)/C=C/c1ccccc1)c1ccc(F)cc1Cl`, the result was inactive.
On the same count and under the same terms, in the case of `COC(=O)c1ccccc1O` it was “inactive”; in that of `O=C(O)CCN(C1(C(=O)NO)CCCC1)S(=O)(=O)c1ccc(Oc2ccc(F)cc2)cc1`, “inactive”.
Take `O=C(CCCCCCCCc1cccnc1)N1CCC(C=C(c2ccccc2)c2ccccc2)CC1`: the AC50 is 19.5 µM (active).
Regarding `Cc1ccc(S(=O)(=O)O)cc1C`, the outcome was inactive.
Take `O=c1n(CC2CO2)c(=O)n(CC2CO2)c(=O)n1CC1CO1` (stereo not given): the result was inactive.
`CCCCCCc1ccc(O)cc1O`: the AC50 was 13.2 µM (active).
For `CC(C)CC(C)(O)C#CC(C)(O)CC(C)C` (stereo not given), the outcome was inactive.
Still for that read-out and setting: in the case of `C=CCCCCCCCCC(=O)O` it was “inactive”; in that of `COc1ccc(-n2nc(C(F)F)cc2-c2ccc(S(C)=O)cc2)cc1` (stereo not given), “inactive”.
Still for that read-out and setting: the entry for `CC(C)=CCC/C(C)=C\CO` is “inactive”; for `O=C(O)CC(O)C(=O)O` (stereo not given) it is “inactive”; for `Cn1c(=O)cc(Oc2ccc(F)cc2F)c2cnc(NCC(C)(C)O)nc21` it is “inactive”.
For `CC(C)=CCCC(C)CCO` (stereo not given), the outcome was inactive.
Still for that read-out and setting: in the case of `CCCC(=O)OCC` it was “inactive”.
